Holding throughout (experiment): DAPPL (digital affinity profiling via proximity ligation, sequencing); 10 mM Tris-HCl pH 7.5, 50 mM NaCl, 1 mM DTT, 4% glycerol, room temperature, 30 min; GST-TFs on glutathione beads, 16-mer random dsDNA library, 0.1% formaldehyde crosslink after washing; high values mean tight binding
One assay addresses T1, FEV (Homo sapiens, UniProt Q99581 1-238).
T1 sequence: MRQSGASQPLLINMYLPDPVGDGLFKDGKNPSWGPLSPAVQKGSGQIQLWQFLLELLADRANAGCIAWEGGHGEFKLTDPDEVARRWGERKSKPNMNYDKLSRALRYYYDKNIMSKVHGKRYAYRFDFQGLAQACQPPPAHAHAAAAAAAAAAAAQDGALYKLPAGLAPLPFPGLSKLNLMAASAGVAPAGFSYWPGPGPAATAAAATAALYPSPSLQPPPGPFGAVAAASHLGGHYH
Particulars: protein: recombinant; tags: N-terminal GST; dsDNA, one strand shown. In short, it runs like this: (§1)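 Binding signal is defined as a hexamer's read frequency for one factor over its frequency for the tag-only sample. To obtain reads, GST-fused human transcription factors were expressed in yeast, captured on glutathione beads, barcoded with DNA and pooled with that sample. Pools met 200 nmole of a 16-mer random double-stranded DNA library in Tris/NaCl/DTT/glycerol buffer for 30 min at room temperature before washing, 0.1% formaldehyde crosslinking, proximity ligation (BsaI/T4 ligase, 1 h, 37 °C), PCR and Illumina NextSeq500 sequencing.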

The target in the next assay is ETV5 (Homo sapiens, UniProt P41161 1-510). As to conditions: protein: recombinant; tags: N-terminal GST; dsDNA, one strand shown. Put shortly:
as §1

The target of another assay is HSF1 (Homo sapiens, UniProt Q00613 1-529). As to conditions: protein: recombinant; tags: N-terminal GST; chain copies: 3; dsDNA, one strand shown. In short, it runs like this: as §1
Sequence of HSF1 (Q00613 whole entry): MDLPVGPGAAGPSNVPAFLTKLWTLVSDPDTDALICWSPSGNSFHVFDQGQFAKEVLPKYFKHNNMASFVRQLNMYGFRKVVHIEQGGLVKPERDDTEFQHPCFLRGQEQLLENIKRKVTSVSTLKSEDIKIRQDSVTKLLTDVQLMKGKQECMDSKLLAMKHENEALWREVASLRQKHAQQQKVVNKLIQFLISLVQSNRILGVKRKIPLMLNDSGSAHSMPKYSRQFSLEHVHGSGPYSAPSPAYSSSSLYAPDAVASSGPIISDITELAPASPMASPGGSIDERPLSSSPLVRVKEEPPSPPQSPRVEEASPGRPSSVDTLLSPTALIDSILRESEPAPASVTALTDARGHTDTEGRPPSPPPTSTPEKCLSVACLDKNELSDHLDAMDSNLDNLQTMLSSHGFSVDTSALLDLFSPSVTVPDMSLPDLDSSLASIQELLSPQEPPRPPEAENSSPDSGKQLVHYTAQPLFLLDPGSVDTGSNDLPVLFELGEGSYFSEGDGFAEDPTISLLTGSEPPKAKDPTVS
The target of a further assay is T2, SPIC (Homo sapiens, UniProt Q8N5J4 1-248).
T2 sequence: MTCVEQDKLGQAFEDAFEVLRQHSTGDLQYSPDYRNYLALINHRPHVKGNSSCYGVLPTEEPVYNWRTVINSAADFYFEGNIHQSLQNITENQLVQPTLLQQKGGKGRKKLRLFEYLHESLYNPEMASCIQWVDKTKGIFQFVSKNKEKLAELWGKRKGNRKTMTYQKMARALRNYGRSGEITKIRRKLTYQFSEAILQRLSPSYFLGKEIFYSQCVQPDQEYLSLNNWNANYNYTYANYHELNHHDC
Particulars: protein: recombinant; tags: N-terminal GST; dsDNA, one strand shown. In short, it runs like this: as §1

The target of another assay is ELF4 (Homo sapiens, UniProt Q99607 1-663). Particulars: protein: recombinant; tags: N-terminal GST; dsDNA, one strand shown. In short, it runs like this:
as §1

The target of a further assay is T3, ELK4 (Homo sapiens, UniProt P28324-2 1-405).
T3 sequence: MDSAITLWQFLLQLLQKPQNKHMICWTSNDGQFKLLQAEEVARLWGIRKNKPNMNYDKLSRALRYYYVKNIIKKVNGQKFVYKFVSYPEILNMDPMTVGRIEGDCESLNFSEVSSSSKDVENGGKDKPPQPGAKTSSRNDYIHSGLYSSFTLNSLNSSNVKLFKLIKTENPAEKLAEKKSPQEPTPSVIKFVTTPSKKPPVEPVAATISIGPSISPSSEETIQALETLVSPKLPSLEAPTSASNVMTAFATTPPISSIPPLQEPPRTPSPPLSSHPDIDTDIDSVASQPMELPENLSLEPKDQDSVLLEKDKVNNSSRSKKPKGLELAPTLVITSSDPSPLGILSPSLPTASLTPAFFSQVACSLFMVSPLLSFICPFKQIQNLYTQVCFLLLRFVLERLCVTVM
Particulars: protein: recombinant; tags: N-terminal GST; dsDNA, one strand shown. Put shortly:
as §1

The target in a further assay is T4, ETV2 (Homo sapiens, UniProt O00321 1-342).
T4 sequence: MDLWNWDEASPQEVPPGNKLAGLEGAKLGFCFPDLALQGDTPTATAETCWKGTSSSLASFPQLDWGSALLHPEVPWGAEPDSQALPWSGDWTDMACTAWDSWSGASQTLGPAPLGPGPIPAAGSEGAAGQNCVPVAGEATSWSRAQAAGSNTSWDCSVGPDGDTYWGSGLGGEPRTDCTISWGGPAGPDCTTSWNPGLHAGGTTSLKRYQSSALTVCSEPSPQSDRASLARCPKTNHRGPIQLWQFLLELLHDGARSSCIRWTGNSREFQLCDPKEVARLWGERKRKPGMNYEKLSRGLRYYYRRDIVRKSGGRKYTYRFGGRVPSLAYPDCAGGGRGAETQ
Particulars: protein: recombinant; tags: N-terminal GST; dsDNA, one strand shown. Put shortly: as §1

Another assay has as its target T5, ELF3 (Homo sapiens, UniProt P78545 1-371).
T5 sequence: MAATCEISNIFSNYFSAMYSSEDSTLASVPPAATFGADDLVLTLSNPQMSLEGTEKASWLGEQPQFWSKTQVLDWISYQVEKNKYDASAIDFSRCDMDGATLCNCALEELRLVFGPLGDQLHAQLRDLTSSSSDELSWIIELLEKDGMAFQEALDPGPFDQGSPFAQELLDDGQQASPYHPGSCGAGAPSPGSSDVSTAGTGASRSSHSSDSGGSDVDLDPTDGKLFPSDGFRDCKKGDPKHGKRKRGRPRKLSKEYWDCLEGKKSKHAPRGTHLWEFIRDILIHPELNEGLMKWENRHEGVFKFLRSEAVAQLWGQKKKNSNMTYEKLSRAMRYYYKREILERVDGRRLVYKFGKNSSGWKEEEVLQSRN
Particulars: protein: recombinant; tags: N-terminal GST; dsDNA, one strand shown. In short, it runs like this:
as §1

The next assay addresses CRX (Homo sapiens, UniProt O43186 1-299). Particulars: protein: recombinant; tags: N-terminal GST; dsDNA, one strand shown. Put shortly:
as §1

In a further assay the target is ETV1 (Homo sapiens, UniProt P50549 1-477). As to conditions: protein: recombinant; tags: N-terminal GST; dsDNA, one strand shown. Put shortly:
as §1

In another assay the target is T6, ERF (Homo sapiens, UniProt P50548 1-548).
T6 sequence: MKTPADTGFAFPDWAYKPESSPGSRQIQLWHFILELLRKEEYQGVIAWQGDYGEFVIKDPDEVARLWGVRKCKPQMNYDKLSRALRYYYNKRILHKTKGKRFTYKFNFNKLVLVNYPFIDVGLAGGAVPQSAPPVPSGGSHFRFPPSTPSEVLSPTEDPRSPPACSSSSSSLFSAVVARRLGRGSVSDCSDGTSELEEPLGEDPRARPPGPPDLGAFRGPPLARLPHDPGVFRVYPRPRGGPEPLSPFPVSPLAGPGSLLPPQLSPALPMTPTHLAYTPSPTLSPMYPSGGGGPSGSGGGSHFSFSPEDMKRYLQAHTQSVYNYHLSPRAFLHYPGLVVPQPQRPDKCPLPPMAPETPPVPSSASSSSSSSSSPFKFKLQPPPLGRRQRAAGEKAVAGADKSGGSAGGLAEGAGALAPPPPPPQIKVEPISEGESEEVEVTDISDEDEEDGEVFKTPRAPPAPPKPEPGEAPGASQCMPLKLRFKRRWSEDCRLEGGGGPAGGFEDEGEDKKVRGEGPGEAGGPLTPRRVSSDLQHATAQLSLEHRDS
Particulars: protein: recombinant; tags: N-terminal GST; dsDNA, one strand shown. In short, it runs like this: as §1

The next assay concerns the target T7, ETV3L (Homo sapiens, UniProt Q6ZN32 1-361).
T7 sequence: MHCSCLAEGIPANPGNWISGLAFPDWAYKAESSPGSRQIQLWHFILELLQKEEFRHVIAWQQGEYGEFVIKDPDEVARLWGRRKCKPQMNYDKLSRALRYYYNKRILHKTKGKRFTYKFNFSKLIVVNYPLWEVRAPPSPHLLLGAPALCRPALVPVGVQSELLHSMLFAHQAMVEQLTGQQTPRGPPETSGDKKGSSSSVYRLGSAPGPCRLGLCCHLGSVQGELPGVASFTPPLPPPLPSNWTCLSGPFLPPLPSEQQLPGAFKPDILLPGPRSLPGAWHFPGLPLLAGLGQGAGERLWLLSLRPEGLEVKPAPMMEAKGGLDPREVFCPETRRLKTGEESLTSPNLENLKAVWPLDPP
Particulars: protein: recombinant; tags: N-terminal GST; dsDNA, one strand shown. In short, it runs like this:
as §1

For another assay, the target named is T8, ETS2 (Homo sapiens, UniProt P15036 1-469).
T8 sequence: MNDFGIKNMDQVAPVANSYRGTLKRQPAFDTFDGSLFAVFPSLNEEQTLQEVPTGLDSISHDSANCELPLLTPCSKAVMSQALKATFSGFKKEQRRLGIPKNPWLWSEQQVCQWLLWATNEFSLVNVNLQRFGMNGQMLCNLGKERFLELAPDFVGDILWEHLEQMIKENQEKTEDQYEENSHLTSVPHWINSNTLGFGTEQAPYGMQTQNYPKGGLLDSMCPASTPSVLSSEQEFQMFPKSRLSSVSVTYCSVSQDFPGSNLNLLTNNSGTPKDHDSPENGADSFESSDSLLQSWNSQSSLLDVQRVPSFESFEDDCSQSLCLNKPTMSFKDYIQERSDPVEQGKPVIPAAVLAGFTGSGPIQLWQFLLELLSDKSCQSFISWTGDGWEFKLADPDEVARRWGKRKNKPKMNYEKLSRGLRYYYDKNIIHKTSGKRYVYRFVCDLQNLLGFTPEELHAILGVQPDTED
As to conditions: protein: recombinant; tags: N-terminal GST; dsDNA, one strand shown. In short, it runs like this: as §1

Another assay addresses T9, SPDEF (Homo sapiens, UniProt O95238 1-335).
T9 sequence: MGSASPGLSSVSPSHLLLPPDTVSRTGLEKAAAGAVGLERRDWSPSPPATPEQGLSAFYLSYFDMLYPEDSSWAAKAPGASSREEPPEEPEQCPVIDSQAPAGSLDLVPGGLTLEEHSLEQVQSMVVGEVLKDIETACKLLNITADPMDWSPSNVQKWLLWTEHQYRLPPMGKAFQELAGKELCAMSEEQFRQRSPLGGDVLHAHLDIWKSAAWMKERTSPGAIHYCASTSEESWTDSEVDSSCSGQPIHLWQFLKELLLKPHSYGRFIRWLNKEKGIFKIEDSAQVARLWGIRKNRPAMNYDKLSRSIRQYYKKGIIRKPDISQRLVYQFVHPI
Particulars: protein: recombinant; tags: N-terminal GST; dsDNA, one strand shown. Put shortly: as §1

A further assay concerns the target T10, ETV7 (Homo sapiens, UniProt Q9Y603 1-341).
T10 sequence: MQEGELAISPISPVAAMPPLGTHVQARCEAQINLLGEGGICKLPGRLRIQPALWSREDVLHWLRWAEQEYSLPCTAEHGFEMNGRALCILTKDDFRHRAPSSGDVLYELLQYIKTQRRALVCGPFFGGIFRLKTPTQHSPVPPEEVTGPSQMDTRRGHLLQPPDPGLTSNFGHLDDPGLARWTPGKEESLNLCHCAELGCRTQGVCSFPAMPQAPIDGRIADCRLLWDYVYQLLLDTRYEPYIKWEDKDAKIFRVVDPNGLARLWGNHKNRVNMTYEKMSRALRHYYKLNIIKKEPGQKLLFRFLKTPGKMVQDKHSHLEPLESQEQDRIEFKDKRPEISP
As to conditions: protein: recombinant; tags: N-terminal GST; dsDNA, one strand shown. In short, it runs like this: as §1

The next assay has as its target T11, ELF5 (Homo sapiens, UniProt Q9UKW6-2 1-255).
T11 sequence: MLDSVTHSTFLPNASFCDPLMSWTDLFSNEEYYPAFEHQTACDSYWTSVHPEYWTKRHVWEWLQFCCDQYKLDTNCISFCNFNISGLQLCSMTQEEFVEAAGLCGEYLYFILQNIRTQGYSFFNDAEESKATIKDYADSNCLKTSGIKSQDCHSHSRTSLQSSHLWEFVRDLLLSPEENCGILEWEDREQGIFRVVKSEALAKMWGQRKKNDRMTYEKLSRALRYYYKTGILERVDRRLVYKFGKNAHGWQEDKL
Particulars: protein: recombinant; tags: N-terminal GST; dsDNA, one strand shown. Put shortly: as §1

For the next assay, the target named is T12, ETV3 (Homo sapiens, UniProt P41162-2 1-143).
T12 sequence: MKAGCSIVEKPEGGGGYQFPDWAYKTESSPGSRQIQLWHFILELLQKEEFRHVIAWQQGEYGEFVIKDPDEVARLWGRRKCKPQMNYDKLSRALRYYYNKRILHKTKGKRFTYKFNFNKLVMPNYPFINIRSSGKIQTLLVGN
As to conditions: protein: recombinant; tags: N-terminal GST; dsDNA, one strand shown. Put shortly: as §1

A further assay addresses ETV6 (Homo sapiens, UniProt P41212 1-452). Particulars: protein: recombinant; tags: N-terminal GST; dsDNA, one strand shown. In short, it runs like this:
as §1

Our source for the binding signal values is paper PMC7862700, “An all-to-all approach to the identification of sequence-specific readers for epigenetic DNA modifications on cytosine”.

Sequence of CRX (O43186 whole entry): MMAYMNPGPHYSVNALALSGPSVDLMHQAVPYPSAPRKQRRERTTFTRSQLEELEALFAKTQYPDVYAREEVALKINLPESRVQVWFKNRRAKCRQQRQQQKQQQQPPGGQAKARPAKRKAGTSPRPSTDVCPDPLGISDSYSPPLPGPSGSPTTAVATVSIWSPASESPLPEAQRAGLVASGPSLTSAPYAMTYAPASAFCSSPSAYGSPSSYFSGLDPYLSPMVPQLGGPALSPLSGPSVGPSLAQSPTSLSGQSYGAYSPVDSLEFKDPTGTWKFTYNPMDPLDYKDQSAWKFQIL
Sequence of ETV6 (P41212 whole entry): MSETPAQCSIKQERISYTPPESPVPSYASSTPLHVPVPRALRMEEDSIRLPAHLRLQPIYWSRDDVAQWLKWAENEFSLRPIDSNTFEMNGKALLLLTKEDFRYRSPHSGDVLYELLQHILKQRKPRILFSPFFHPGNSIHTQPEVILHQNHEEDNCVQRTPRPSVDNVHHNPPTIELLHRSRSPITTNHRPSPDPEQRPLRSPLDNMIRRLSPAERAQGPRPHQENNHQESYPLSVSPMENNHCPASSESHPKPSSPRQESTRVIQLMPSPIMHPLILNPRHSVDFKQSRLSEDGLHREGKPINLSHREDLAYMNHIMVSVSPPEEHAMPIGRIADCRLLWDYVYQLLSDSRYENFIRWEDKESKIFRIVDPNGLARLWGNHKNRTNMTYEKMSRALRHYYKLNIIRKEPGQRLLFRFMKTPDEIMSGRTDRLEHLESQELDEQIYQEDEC
Sequence of ETV1 (P50549 whole entry): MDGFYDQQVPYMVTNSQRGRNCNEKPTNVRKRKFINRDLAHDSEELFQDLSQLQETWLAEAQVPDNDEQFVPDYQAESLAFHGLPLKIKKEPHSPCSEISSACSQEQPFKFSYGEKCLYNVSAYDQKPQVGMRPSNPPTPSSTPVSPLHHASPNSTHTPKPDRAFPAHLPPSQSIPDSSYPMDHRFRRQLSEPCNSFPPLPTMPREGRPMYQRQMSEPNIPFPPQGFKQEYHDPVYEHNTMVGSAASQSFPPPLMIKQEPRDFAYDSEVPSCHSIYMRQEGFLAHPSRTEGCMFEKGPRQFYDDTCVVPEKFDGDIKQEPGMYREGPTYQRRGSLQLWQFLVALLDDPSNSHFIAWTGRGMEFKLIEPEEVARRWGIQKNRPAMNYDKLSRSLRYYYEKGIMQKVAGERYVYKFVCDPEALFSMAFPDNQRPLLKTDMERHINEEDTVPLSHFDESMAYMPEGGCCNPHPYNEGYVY
Sequence of ELF4 (Q99607 whole entry): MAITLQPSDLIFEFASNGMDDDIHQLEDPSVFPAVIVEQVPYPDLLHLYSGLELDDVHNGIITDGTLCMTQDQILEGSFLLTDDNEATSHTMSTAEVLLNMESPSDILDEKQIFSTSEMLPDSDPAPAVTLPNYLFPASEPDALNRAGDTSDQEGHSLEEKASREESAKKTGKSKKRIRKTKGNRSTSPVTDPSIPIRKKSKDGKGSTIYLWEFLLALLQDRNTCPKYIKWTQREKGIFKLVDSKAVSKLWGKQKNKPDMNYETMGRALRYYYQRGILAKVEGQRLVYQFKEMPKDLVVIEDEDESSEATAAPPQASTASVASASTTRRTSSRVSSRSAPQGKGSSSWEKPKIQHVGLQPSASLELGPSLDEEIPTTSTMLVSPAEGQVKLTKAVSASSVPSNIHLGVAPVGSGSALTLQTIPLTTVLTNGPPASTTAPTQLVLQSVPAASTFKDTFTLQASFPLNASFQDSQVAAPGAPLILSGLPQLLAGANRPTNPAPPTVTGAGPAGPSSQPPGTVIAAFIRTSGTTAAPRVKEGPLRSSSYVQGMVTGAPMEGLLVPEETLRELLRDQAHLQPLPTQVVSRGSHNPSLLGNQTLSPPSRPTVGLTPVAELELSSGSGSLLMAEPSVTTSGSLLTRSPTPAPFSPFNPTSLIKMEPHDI
Sequence of ETV5 (P41161 whole entry): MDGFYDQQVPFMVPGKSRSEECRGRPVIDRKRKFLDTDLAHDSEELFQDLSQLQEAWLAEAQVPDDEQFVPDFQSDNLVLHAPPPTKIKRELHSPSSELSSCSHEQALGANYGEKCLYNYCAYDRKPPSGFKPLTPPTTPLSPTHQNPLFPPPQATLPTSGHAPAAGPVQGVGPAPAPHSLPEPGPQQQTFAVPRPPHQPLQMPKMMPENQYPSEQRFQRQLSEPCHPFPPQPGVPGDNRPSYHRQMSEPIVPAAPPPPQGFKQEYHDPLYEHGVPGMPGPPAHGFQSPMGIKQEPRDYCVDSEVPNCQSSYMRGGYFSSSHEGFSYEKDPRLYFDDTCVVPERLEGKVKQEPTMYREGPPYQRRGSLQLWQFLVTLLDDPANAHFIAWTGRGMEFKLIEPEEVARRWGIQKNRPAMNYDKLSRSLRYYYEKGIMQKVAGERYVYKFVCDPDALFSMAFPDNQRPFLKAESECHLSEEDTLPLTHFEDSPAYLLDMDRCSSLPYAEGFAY

TCTGAT: the binding signal in the assay with FEV is 1.18 fold enrichment (6-mer frequency, TF over GST control); with ETV5 it was 1.23 fold enrichment (6-mer frequency, TF over GST control); in the assay with HSF1 it was 1.28 fold enrichment (6-mer frequency, TF over GST control); with SPIC it was 1.26 fold enrichment (6-mer frequency, TF over GST control); with ELF4, 1.24 fold enrichment (6-mer frequency, TF over GST control); in the assay with ELK4, 1.19 fold enrichment (6-mer frequency, TF over GST control). The binding signal with ETV2 is 1.11 fold enrichment (6-mer frequency, TF over GST control); in the assay with ELF3 it was 1.17 fold enrichment (6-mer frequency, TF over GST control); in the assay with CRX, 1.55 fold enrichment (6-mer frequency, TF over GST control); in the assay with ETV1, 1.15 fold enrichment (6-mer frequency, TF over GST control); with ERF, 1.22 fold enrichment (6-mer frequency, TF over GST control); with ETV3L, 1.29 fold enrichment (6-mer frequency, TF over GST control). For the same sequence, the binding signal in the assay with ETS2 was 1.29 fold enrichment (6-mer frequency, TF over GST control); with SPDEF it was 1.22 fold enrichment (6-mer frequency, TF over GST control); in the assay with ETV7, 1.23 fold enrichment (6-mer frequency, TF over GST control); with ELF5 it was 1.19 fold enrichment (6-mer frequency, TF over GST control); in the assay with ETV3 it was 1.21 fold enrichment (6-mer frequency, TF over GST control); with ETV6, 1.19 fold enrichment (6-mer frequency, TF over GST control).
